Hit rate of the full screen: of about 310,000 compounds, about 14,000 (4.5%) showed an effect of 50% or more. The effect is printed as a negative number. The list comes from a sample in which strong results are over-represented; it also holds similar structures and randomly drawn compounds.
target: human ether-à-go-go-related gene (hERG) potassium channel (human, UniProt Q12809); test: primary screen, population patch clamp on CHO cells stably expressing hERG; higher = less effect of the substance
Sequence (Q12809 whole entry, looked up): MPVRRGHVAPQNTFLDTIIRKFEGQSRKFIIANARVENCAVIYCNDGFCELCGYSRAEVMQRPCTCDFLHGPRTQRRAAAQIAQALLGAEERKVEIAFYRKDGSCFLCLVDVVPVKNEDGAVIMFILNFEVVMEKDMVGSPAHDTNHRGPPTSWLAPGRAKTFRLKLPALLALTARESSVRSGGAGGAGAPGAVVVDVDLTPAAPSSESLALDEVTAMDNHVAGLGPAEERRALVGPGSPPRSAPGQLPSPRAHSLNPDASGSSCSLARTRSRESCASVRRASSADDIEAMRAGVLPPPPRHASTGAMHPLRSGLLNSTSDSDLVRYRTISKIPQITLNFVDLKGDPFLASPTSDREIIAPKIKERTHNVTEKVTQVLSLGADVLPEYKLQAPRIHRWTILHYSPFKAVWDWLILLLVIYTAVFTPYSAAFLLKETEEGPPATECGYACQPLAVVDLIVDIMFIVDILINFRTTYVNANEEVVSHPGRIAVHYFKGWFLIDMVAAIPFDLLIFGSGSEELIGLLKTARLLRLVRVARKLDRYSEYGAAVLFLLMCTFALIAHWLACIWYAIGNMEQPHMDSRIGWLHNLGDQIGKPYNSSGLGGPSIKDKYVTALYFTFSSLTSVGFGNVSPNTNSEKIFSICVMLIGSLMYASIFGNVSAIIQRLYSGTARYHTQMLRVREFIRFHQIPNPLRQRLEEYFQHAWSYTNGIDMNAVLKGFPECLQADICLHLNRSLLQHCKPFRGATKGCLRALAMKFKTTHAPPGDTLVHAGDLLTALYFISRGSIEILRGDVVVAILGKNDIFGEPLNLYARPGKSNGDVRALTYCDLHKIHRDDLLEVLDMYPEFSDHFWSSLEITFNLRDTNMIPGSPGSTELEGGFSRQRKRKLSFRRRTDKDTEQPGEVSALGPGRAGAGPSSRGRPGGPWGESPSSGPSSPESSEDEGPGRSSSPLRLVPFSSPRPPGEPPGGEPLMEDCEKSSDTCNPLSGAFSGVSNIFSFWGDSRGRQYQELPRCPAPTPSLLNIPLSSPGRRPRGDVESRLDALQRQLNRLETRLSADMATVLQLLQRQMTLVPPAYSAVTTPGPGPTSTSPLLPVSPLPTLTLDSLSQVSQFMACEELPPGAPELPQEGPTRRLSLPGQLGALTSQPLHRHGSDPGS
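Also: peak tail current of the secondary pulse compared with the same well before compound.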

First: O=c1oc2ccc(C#CC3(O)CCCCC3)cc2cc1-n1cc(C2(O)CCCCC2)nn1
Second: Cc1ccc(NC(=S)NCCN(C2CCCCC2)C2CCCC2)cc1C
The “hERG current change (%, negative = inhibition) at 10uM” value of the first is higher: 24.7% for the first, -68.1% for the second.

Going from O=C(c1ccc(F)cc1)n1c(=S)nc2ccccn21 to O=C(C1CCCN(S(=O)(=O)c2ccc(F)cc2)C1)N(Cc1cccs1)C1CC1 (stereo not drawn), the “hERG current change (%, negative = inhibition) at 10uM” value falls from -1.25% to -78.2%.

First: CC(=O)N(Cc1nc2sc(C)c(C)c2c(=O)[nH]1)C1CCCC1
Second: Cc1ccc(S(=O)(=O)N2CCCC(C(=O)N(Cc3cccs3)C3CC3)C2)cc1 (stereo not drawn)
The “hERG current change (%, negative = inhibition) at 10uM” value of the first is higher: 21.8% for the first, -67.7% for the second.

Compared with FC(F)(F)c1cccc(N2CCN(C3CC4CCC3C4)CC2)c1 (stereo not drawn), O=C(C1CCCN(S(=O)(=O)c2ccc(F)cc2)C1)N1CCCC1 (stereo not drawn) is higher in “hERG current change (%, negative = inhibition) at 10uM” value: -1.68% for the first, 5.78% for the second.

Compared with CCc1ccc(C(=O)COC(=O)c2cnccn2)cc1, CCCCC(OC(=O)c1ccco1)C(=O)NCc1ccc(C)cc1 (stereo not drawn) is lower in “hERG current change (%, negative = inhibition) at 10uM” value: 0.242% for the first, -0.428% for the second.

Going from Cc1ccc(NC(=S)NC2CCCC2)cc1 to Cc1ccc(NC(=S)NNC(=S)NC2CCCCC2)cc1, the “hERG current change (%, negative = inhibition) at 10uM” value rises from 4.64% to 21%.

Going from Cc1ccc(NC(=S)NCC2CCCO2)cc1C (stereo not drawn) to Cc1ccc(NC(=S)NC2CCCC2)cc1C, the “hERG current change (%, negative = inhibition) at 10uM” value rises from -1.97% to 14.8%.

Going from Cc1ccc(NC(=S)NCCN(C2CCCCC2)C2CCCC2)cc1 to CCOC(=O)C1CCCN(S(=O)(=O)c2ccc(C)cc2)C1 (stereo not drawn), the “hERG current change (%, negative = inhibition) at 10uM” value rises from -72% to -2.86%.

First: Cc1ccc(N2CC(C(=O)Nc3nnc(SCCN4CCOCC4)s3)CC2=O)cc1C (stereo not drawn)
Second: NC(=O)CCN1CCN(Cc2nc(C(c3ccccc3)c3ccccc3)no2)CC1
The “hERG current change (%, negative = inhibition) at 10uM” value of the first is higher: 20.7% for the first, -25.6% for the second.

Going from COc1ccccc1-n1nnnc1SCc1cc2c(cc1Br)OCO2 to Cc1nn(-c2ccccc2)c2[nH]c(=O)c(CNCc3ccc4c(c3)OCO4)cc12, the “hERG current change (%, negative = inhibition) at 10uM” value falls from -9.95% to -28.7%.

First: O=C(Cn1cnc([N+](=O)[O-])n1)NC1CC1
Second: O=C(O)C1CCCN(S(=O)(=O)c2ccc(F)cc2)C1 (stereo not drawn)
The “hERG current change (%, negative = inhibition) at 10uM” value of the first is lower: 7.02% for the first, 20.4% for the second.

Compared with Cc1nn(-c2ccc(Cl)cc2)c2[nH]c(=O)c(CNCc3ccc4c(c3)OCO4)cc12, CC(C)(C)c1nn(-c2ccccc2)c2[nH]c(=O)c(CNCc3ccc4c(c3)OCO4)cc12 is higher in “hERG current change (%, negative = inhibition) at 10uM” value: -70% for the first, -17.9% for the second.

First: Cc1ccc2c(C)c(C(=O)Nc3ccc(S(N)(=O)=O)cc3)oc2c1C
Second: Cc1ccccc1SCC(=O)OCC(=O)Nc1ccc(N(C)C)cc1
The “hERG current change (%, negative = inhibition) at 10uM” value of the first is higher: 31.2% for the first, 10.4% for the second.

Going from COc1ccccc1CC1C(=O)C2CCN1CC2 (stereo not drawn) to c1ccc(C(c2ccccc2)c2noc(CN3CCC(c4ccncc4)CC3)n2)cc1, the “hERG current change (%, negative = inhibition) at 10uM” value falls from 14.5% to -32.7%.

First: NCCSc1c(-c2ccc(Cl)cc2)[nH]c2ccccc12
Second: Cc1ccc(-c2[nH]c3ccccc3c2SCCN)cc1
The “hERG current change (%, negative = inhibition) at 10uM” value of the first is lower: -84.3% for the first, -27.6% for the second.

Going from NCCSc1c(-c2ccccc2)[nH]c2ccccc12 to O=C1CSC(c2ccccc2)N1CCc1ccccc1 (stereo not drawn), the “hERG current change (%, negative = inhibition) at 10uM” value rises from -12.1% to 1.82%.

First: O=C(NCC1CCCO1)C(=O)N/N=C/c1c(F)cccc1Cl (stereo not drawn)
Second: O=C(C1CCCN(S(=O)(=O)c2ccc(Cl)cc2)C1)N(Cc1cccs1)C1CC1 (stereo not drawn)
The “hERG current change (%, negative = inhibition) at 10uM” value of the first is higher: 8.04% for the first, -63% for the second.

Going from Cc1noc(C)c1COC(=O)/C=C/c1ccc(Cl)cc1 to CCn1cc(/C=C/C(=O)Nc2ccc(C)cc2Br)cn1, the “hERG current change (%, negative = inhibition) at 10uM” value falls from 0.131% to -30.7%.

First: Cc1ccc(S(=O)(=O)N2CCCC2C(=O)N(C)Cc2cccs2)cc1 (stereo not drawn)
Second: CN1CCN(C(=O)C2CCCN(S(=O)(=O)c3ccc(Cl)cc3)C2)CC1 (stereo not drawn)
The “hERG current change (%, negative = inhibition) at 10uM” value of the first is lower: -19.9% for the first, -18.8% for the second.

First: O=C(C1CCCN(S(=O)(=O)c2ccc(Cl)cc2)C1)N1CCCC1 (stereo not drawn)
Second: c1ccc(C(c2ccccc2)c2noc(CN3CCN(C4CCCC4)CC3)n2)cc1
The “hERG current change (%, negative = inhibition) at 10uM” value of the first is higher: -19% for the first, -70.1% for the second.

First: Cc1noc(/C=C/Nc2ccc(F)cc2F)c1[N+](=O)[O-]
Second: Cc1nc(CN2CCN(Cc3nc(C(c4ccccc4)c4ccccc4)no3)CC2)cs1
The “hERG current change (%, negative = inhibition) at 10uM” value of the first is higher: 12.1% for the first, -45.5% for the second.

Compared with COc1ccc(NC(=S)N(CCN(C)C)C(C)c2ccco2)cc1 (stereo not drawn), COCC1CCCN(Cc2nc(C(c3ccccc3)c3ccccc3)no2)C1 (stereo not drawn) is lower in “hERG current change (%, negative = inhibition) at 10uM” value: -16.6% for the first, -19.6% for the second.

Compared with c1ccc(C(c2ccccc2)c2noc(CN3CCN(CC4CC4)CC3)n2)cc1, CC(=O)N1CCN(Cc2nc(C(c3ccccc3)c3ccccc3)no2)CC1 is higher in “hERG current change (%, negative = inhibition) at 10uM” value: -61.6% for the first, 10.8% for the second.

Going from Cc1cccnc1CN1CCN(Cc2nc(C(c3ccccc3)c3ccccc3)no2)CC1 to C[C@@H]1CN(C2CCN(Cc3nc(C(c4ccccc4)c4ccccc4)no3)CC2)C[C@H](C)O1, the “hERG current change (%, negative = inhibition) at 10uM” value rises from -56.2% to -38.6%.

Source: paper PMC4336329 (PLoS ONE, 2015)
